In PubChem BioAssay (NCATS):
Inconclusive results are not listed. Active and inactive are the calls of the source. Unless noted, the call rests on the fitted dose curve; in most records, active means well fitted curve in either direction with a large enough effect (not every such curve was filed as active); inconclusive means small, poorly fitted or top-dose-only effect, or another doubt; inactive means flat fitted curve, though single readings scatter.

What was measured:
[1] = target: Lysosomal acid glucosylceramidase (Homo sapiens) (UniProt P04062); assay: Glucocerebrosidase-p2 (AID 348; in the data active means potency below about 10 µM; further: potency means the concentration at half of the fitted maximal effect); conditions: purified GBA, blue fluorogenic substrate, 40 min
Lysosomal acid glucosylceramidase (Homo sapiens), sequence (P04062 whole entry, looked up): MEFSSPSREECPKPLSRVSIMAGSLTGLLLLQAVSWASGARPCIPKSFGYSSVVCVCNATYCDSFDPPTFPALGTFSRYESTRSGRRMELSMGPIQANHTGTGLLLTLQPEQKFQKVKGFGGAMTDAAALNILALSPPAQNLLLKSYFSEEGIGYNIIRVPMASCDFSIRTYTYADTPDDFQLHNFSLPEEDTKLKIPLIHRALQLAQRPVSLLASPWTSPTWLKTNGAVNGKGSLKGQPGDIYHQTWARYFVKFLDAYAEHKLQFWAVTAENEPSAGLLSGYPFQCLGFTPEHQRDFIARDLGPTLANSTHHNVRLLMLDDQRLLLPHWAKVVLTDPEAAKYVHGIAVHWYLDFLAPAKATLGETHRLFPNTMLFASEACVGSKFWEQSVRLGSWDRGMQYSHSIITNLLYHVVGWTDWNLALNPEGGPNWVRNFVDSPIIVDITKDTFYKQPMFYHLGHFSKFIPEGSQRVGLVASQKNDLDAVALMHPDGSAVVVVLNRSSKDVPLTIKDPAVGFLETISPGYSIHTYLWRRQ
In short: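 Normal human glucocerebrosidase (0.2 nM) with blue fluorogenic substrate (80 uM final) in citrate/phosphate pH 5.9 with 10mM sodium taurocholate, 0.01% tween-20; 40 min RT, NaOH/glycine stop; fluorescence Ex 365/Em 440; AC50 from a titration from 0.6 nM upwards.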

[2] = AP1 Signaling Pathway (AID 357); conditions: ME-180 AP-1-bla reporter, EGF-induced, beta-lactamase ratio, 5 h; at 7.69 µM (top of the series) unless noted;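 further: ME-180 reporter cells stimulated with EGF at its EC50 level; on the % scale 0 is the no-effect control and ±100 the full control effect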
In short: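 Cells are seeded overnight, exposed to compound titrations and an EC50 level of EGF for 5 hours at 37 °C, then loaded with CCF4 dye for 2.5 hours. Beta-lactamase activity under the AP-1 element is read as a blue/green ratio.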

[3] = target: Cytochrome P450 1A2 (Homo sapiens) (UniProt P05177); assay: p450-cyp1a2 (AID 410; calls by dose curve; further: potency means the concentration at half of the fitted maximal effect;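 on activity change, negative = inhibition: -100% = full effect of reference inhibitor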); conditions: recombinant CYP1A2, luciferin-ME demethylation, luminescence; series mostly up to 57 µM
Cytochrome P450 1A2 (Homo sapiens), sequence (P05177 whole entry, looked up): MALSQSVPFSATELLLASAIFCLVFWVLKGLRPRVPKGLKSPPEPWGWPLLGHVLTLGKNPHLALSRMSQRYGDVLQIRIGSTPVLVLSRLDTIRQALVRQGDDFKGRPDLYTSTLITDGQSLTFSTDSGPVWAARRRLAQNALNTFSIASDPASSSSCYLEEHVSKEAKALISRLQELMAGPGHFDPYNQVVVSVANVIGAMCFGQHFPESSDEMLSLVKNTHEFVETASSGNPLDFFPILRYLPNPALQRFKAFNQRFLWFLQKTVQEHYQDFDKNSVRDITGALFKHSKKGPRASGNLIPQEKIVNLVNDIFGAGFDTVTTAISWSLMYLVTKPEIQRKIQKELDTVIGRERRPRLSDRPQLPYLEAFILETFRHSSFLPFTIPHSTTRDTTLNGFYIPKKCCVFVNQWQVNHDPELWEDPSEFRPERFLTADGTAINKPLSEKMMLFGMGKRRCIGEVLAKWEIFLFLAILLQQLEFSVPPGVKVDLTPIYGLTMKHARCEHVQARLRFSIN
In short: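 Luminescent demethylation readout: Luciferin-ME (100uM, equal to Km) turned over by 20nM CYP1A2 for 60 min at room temperature after NADPH regeneration addition, following 10 min compound preincubation. Normalization used 57 uM furafylline as full inhibition.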

[4] = target: Glucocorticoid receptor (Homo sapiens) (UniProt P04150); assay: GR-GFP Redistribution (AID 450;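 active means compounds whose dose series gives a full or clear partial fitted curve of increased nuclear translocation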; further: potency means the concentration at half of the fitted maximal effect); conditions: U2OS GR-GFP nuclear translocation, laser cytometry, 2 h
Glucocorticoid receptor (Homo sapiens), sequence (P04150 whole entry, looked up, the tested form may be a part): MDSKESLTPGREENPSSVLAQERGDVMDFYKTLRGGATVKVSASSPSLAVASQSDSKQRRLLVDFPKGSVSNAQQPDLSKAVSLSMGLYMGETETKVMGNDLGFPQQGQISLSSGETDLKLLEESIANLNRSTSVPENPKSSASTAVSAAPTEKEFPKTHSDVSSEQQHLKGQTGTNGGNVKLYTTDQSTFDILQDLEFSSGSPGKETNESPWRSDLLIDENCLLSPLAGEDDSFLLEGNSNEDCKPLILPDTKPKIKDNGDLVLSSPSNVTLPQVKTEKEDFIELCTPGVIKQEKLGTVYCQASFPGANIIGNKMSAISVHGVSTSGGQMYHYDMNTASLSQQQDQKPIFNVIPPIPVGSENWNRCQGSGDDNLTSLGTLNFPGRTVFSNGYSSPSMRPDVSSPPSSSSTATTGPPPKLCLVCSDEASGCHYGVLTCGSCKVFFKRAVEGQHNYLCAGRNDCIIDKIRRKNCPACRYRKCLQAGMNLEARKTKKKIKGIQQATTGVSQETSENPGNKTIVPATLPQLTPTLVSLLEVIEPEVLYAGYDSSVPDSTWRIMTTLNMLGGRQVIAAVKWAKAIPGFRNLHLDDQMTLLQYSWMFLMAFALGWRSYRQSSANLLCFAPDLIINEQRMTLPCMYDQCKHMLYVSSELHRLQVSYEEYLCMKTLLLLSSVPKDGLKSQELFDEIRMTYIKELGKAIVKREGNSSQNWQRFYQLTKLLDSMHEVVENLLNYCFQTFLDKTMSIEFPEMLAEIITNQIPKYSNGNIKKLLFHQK

[5] = target: Glucocorticoid receptor (Homo sapiens) (UniProt P04150); assay: GR-EFC Redistribution (AID 451; calls by dose curve; further: potency means the concentration at half of the fitted maximal effect); conditions: CHO-K1 GR-EFC translocation, beta-gal luminescence, 2 h
In short: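 CHO-K1 cells expressing nuclear EA and GR-ED fragments of b-gal; compounds titrated up to 46 uM final, 2 h at 37 C. GR nuclear translocation read as complemented b-gal luminescence after 1 h RT detection.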

[6] = target: Mitogen-activated protein kinase 10 (Mus musculus) (UniProt Q61831); assay: JNK3 AlphaScreen Assay (AID 530); conditions: JNK3 lysate, c-Jun phosphorylation; series mostly up to 57.1 µM;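 further: kinase came from lysate of stimulated human HepG2 cells; signal reports phosphorylation of biotinylated GST-cJun 1-79 at Ser73 with 10 µM ATP; on the % scale 0 is the no-effect control and ±100 the full control effect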
In short: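 Activity was read by AlphaScreen after JNK3-containing HepG2 lysate (cytokine pre-activated) phosphorylated biotinylated GST-cJun with 10 uM ATP at room temperature. Phospho-Ser73 cJun antibody with Protein-A acceptor beads provided detection.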

[7] = target: Cytochrome P450 3A4 (Homo sapiens) (UniProt P08684); assay: qHTS Assay for Inhibitors and Substrates of Cytochrome P450 3A4 (AID 884; active means well fitted curve in the direction sought with a large enough effect; an effect the other way counts as inactive or inconclusive; further: nearly all actives have a fitted effect of over 50% in size; further: potency means the concentration at half of the fitted maximal effect); conditions: recombinant CYP3A4, Luciferin-PPXE luminescence; series mostly up to 57.1 µM
Cytochrome P450 3A4 (Homo sapiens), sequence (P08684 whole entry, looked up): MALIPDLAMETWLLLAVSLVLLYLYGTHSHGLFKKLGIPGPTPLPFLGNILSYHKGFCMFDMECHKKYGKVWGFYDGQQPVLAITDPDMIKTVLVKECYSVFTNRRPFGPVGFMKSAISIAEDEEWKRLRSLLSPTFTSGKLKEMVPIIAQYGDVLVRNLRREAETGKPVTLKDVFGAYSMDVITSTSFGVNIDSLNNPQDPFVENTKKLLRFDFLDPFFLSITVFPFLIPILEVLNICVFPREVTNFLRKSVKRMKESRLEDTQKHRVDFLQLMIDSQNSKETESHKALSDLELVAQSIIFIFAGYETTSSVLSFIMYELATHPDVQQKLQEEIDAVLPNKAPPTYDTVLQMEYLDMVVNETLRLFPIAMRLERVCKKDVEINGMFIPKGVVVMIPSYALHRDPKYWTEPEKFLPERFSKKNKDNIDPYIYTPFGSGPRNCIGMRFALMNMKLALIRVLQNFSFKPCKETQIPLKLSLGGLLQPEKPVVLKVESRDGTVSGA
In short: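 Luminescent readout of luciferin produced by CYP3A4 (20 nM) dealkylation of Luciferin-PPXE, 25 uM (its KM). NADPH-driven reaction ran 60 min at RT after 10 min compound preincubation; data scaled to 57 uM ketoconazole as 100% inhibition.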

[8] = target: Cytochrome P450 3A4 (Homo sapiens) (UniProt P08684); assay: qHTS Assay for Activators of Cytochrome P450 3A4 (AID 885; active means well fitted curve in the direction sought with a large enough effect; an effect the other way counts as inactive or inconclusive; further: nearly all actives have a fitted effect of over 65% in size; further: potency means the concentration at half of the fitted maximal effect); conditions: recombinant CYP3A4, Luciferin-PPXE luminescence, 60 min; series mostly up to 57.1 µM
In short: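 Activators are scored by enhanced luminescence from CYP3A4 conversion of luciferin-PPXE (25uM, equal to KM) to luciferin, after 60 min at RT with an NADPH-regenerating system.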

[9] = Confirmation and Secondary Assay for Modulators of Hemoglobin Beta Chain Splicing at IVS2 654 locus (AID 910; active means well fitted curve in the direction sought with a large enough effect; an effect the other way counts as inactive or inconclusive;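 further: HeLa cells stably carrying EGFP split by mutant beta-globin IVS2-654 intron; % of control where 0% means no effect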); conditions: HeLa EGFP-654 splicing reporter, GFP fluorescence, 48 h; series mostly up to 38.3 µM
In short: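 HeLa cells stably expressing EGFP interrupted by β-globin IVS2-654 intron, seeded overnight in Opti-MEM/2% FCS, then treated 2 days at 37 °C. Restored splicing read as total peak GFP intensity per well by laser scanning cytometry (488 nm excitation, 500–520 nm emission); 500 nM antisense PNA as control.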

[10] = Confirmation and Secondary Assay for Modulators of Hemoglobin Beta Chain Splicing at IVS2 705 locus (AID 930; active means well fitted curve in the direction sought with a large enough effect; an effect the other way counts as inactive or inconclusive;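 further: HeLa cells stably expressing the EGFP-705 splicing reporter; GFP fluorescence per well restored by corrected splicing of the IVS2-705 intron in EGFP; % of control where 0% means no effect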); conditions: HeLa EGFP-705 splicing reporter, GFP fluorescence, 48 h; series mostly up to 38.3 µM
In short: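 First, HeLa EGFP-705 cells are seeded at 500/well in Optimem with 2% FCS and left overnight. Next, compound or DMSO is added for 2 days. Finally wells are laser-scanned and total peak GFP intensity scored.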

[11] = target: Ubiquitin carboxyl-terminal hydrolase 1 (Homo sapiens) (UniProt O94782); assay: Inhibitors of USP1/UAF1: Pilot qHTS (AID 504865; active means well fitted curve in the direction sought with a large enough effect; an effect the other way counts as inactive or inconclusive;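 further: rhodamine fluorescence freed from ubiquitin-rhodamine substrate followed over time; top concentration of the series differs between compounds; on the % scale 0 is the no-effect control and ±100 the full control effect; nearly all actives have a fitted effect of over 35% in size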); conditions: purified USP1/UAF1, Ub-rhodamine cleavage fluorescence; series mostly up to 54.9 µM
Ubiquitin carboxyl-terminal hydrolase 1 (Homo sapiens), sequence (O94782 whole entry, looked up): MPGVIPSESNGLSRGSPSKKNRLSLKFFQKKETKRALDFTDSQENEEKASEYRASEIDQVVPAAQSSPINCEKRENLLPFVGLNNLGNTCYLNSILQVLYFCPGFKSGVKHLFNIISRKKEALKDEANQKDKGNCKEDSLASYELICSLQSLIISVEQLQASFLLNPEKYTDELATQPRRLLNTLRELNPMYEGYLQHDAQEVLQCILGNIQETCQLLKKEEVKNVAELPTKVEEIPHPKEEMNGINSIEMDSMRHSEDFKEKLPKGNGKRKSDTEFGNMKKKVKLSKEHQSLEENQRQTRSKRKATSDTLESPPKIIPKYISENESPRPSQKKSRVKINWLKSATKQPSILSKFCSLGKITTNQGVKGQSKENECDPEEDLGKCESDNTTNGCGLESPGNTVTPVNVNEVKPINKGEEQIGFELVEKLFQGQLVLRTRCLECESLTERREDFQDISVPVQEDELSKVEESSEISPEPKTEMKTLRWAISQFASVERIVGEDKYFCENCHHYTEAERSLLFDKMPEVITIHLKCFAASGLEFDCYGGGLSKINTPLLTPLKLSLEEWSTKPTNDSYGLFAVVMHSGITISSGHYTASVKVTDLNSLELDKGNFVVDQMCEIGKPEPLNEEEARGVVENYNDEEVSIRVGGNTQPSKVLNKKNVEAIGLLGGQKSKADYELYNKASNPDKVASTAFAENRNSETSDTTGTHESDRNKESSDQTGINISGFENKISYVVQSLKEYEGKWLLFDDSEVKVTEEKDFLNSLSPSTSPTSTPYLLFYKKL
In short: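 Deubiquitinase activity followed as kinetic rhodamine fluorescence release from 150 nM Ub-Rho. 1 nM USP1/UAF1 with compound, after 15 min room-temperature preincubation, in HEPES pH 7.8 buffer containing TCEP, EDTA, BSA and Tween-20.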

[12] = Primary qHTS for small molecule stabilizers of the endoplasmic reticulum resident proteome: Secreted ER Calcium Modulated Protein (SERCaMP) assay (AID 1508630; active means well fitted curve in the direction sought with a large enough effect; an effect the other way counts as inactive or inconclusive; further: on the % scale 0 is the no-effect control and ±100 the full control effect); conditions: SH-SY5Y GLuc-SERCaMP (Gaussia luciferase released on ER calcium loss) secretion, thapsigargin, luminescence; series mostly up to 38.4 µM
In short: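 The SH-SY5Y reporter protocol was run at 3 concentrations up to 38.3 uM (primary) or 11 concentrations (follow-up): 16 h compound, 100 nM thapsigargin for 4 h, then extracellular luciferase luminescence.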

[13] = Stat Signaling Pathway (AID 446); conditions: ME-180 SIE beta-lactamase reporter, IL-6 stimulated, 5 h; at 7.69 µM (top of the series) unless noted;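 further: ME-180 cervical cancer cells given 40 pM IL-6 alongside compound; SIE-controlled beta-lactamase reporter measured as 460/530 nm FRET emission ratio; on the % scale 0 is the no-effect control and ±100 the full control effect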
In short: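 Emission at 460 and 530 nm (excitation 405 nm) reports SIE-controlled beta-lactamase in ME-180 cells. Cells received compound with 40 pM IL-6 for 5 hrs at 37 C; data scaled between 300 pM IL-6 and 125 nM JAK-inhibitor controls.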

[14] = target: 3',5'-cyclic-AMP phosphodiesterase 4B (Homo sapiens) (UniProt Q07343); assay: qHTS Assay for Inhibitors of PDE-IV (AID 607; active means well fitted activation curve with a large enough effect in the main read-out, with a control signal flat, not every such curve was filed as active; further: % of control where 0% means no effect); conditions: HEK293 ACTOne CNG channel cells, membrane potential fluorescence; series mostly up to 22.9 µM
3',5'-cyclic-AMP phosphodiesterase 4B (Homo sapiens), sequence (Q07343 whole entry, looked up): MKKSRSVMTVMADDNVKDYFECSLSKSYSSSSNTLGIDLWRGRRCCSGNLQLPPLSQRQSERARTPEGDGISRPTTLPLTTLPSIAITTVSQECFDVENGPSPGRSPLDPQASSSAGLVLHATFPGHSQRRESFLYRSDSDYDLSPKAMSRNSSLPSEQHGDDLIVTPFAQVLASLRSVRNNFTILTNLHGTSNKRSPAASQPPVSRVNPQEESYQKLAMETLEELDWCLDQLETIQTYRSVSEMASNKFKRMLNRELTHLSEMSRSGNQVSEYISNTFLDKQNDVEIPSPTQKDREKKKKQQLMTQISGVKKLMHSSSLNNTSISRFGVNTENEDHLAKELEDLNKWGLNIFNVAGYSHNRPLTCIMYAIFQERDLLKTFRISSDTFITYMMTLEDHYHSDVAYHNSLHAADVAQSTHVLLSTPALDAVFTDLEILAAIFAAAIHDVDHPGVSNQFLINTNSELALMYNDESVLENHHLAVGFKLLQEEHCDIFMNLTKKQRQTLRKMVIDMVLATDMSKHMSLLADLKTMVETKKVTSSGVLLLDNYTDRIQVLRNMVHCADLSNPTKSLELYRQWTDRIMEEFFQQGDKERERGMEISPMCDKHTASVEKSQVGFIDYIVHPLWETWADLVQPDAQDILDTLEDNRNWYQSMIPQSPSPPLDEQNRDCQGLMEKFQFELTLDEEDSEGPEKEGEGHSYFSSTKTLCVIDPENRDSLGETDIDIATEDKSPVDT
In short: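 The readout is membrane depolarisation from a cAMP-sensing CNG channel, detected with a potential dye at ex 535/em 590. Cells were HEK293-derived (endogenous PDE-IV) at 1000 cells/well, titrated up to 22.9 uM final.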

[15] = target: Cytochrome P450 2C9 (Homo sapiens) (UniProt P11712); assay: qHTS Assay for Inhibitors and Substrates of Cytochrome P450 2C9 (AID 883; active means well fitted curve in the direction sought with a large enough effect; an effect the other way counts as inactive or inconclusive; further: potency means the concentration at half of the fitted maximal effect; nearly all actives have a fitted effect of over 60% in size); conditions: recombinant CYP2C9, luciferin-H luminescence, 60 min; series mostly up to 57.1 µM
In short: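 Human CYP2C9 (10nM) with Luciferin-H at 100uM (its KM) in 25mM KPO4; compound preincubated 10 min at 37C, then NADPH regeneration for 60 min at 37C. Luciferin read by luminescence after detection reagent; normalized to 57uM sulphaphenazole as full inhibition.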

[16] = target: Cytochrome P450 2C19 (Homo sapiens) (UniProt P33261); assay: qHTS Assay for Inhibitors and Substrates of Cytochrome P450 2C19 (AID 899; active means well fitted curve in the direction sought with a large enough effect; an effect the other way counts as inactive or inconclusive; further: potency means the concentration at half of the fitted maximal effect; nearly all actives have a fitted effect of over 60% in size); conditions: recombinant CYP2C19, luciferin-H EGE luminescence; series mostly up to 57.1 µM
Cytochrome P450 2C19 (Homo sapiens), sequence (P33261 whole entry, looked up): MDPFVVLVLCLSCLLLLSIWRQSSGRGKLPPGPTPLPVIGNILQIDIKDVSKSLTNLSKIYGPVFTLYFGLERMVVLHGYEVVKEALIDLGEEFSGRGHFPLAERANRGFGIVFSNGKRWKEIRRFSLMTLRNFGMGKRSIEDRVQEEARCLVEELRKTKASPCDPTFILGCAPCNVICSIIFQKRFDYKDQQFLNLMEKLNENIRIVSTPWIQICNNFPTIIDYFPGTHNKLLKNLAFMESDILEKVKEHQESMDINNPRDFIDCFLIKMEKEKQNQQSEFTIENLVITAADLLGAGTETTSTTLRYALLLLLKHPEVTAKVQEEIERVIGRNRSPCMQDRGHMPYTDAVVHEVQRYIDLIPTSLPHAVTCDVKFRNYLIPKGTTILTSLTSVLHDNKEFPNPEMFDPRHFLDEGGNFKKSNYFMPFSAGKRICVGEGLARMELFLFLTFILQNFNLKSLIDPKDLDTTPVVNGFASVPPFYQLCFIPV
In short: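 5 nM human CYP2C19 with 10uM Luciferin-H EGE (at KM) in 50mM KPO4, compound preincubated 10 min at 37C, then NADPH regeneration for 60 min at 37C. Luciferin read by luminescence after detection reagent; normalized to 57uM ketoconazole as full inhibition.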

[17] = target: Cytochrome P450 2D6 (Homo sapiens) (UniProt P10635); assay: qHTS Assay for Inhibitors and Substrates of Cytochrome P450 2D6 (AID 891; active means well fitted curve in the direction sought with a large enough effect; an effect the other way counts as inactive or inconclusive; further: potency means the concentration at half of the fitted maximal effect; nearly all actives have a fitted effect of over 60% in size); conditions: recombinant CYP2D6, luciferin-ME EGE luminescence; series mostly up to 57.1 µM
Cytochrome P450 2D6 (Homo sapiens), sequence (P10635 whole entry, looked up): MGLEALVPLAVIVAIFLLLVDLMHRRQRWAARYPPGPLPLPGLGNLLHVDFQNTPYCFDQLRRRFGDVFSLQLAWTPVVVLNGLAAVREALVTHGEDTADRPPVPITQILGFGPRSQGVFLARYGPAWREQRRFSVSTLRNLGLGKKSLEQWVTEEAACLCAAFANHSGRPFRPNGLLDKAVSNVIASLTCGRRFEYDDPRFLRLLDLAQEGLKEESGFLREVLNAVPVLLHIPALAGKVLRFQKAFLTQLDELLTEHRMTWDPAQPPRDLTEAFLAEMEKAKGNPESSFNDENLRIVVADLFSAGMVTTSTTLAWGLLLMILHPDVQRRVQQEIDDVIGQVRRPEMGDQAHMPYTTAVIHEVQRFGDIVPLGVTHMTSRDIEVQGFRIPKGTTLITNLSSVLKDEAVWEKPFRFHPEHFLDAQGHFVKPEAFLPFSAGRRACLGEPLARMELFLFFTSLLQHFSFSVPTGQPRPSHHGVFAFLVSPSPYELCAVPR
In short: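 Luminescent read-out of luciferin formed by 5 nM human CYP2D6 demethylating 30 uM Luciferin-ME EGE (Km level) over 60 min at room temperature after NADPH regeneration addition. Data normalized to full inhibition by 1.43 uM quinidine.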

[18] = qHTS Assay for Identification of Small Molecule Agonists for Hypoxia Response Element Signaling Pathway (AID 914; active means well fitted activation curve with a large enough effect in the signal ratio, with a control signal flat, not every such curve was filed as active; the % refers to the signal ratio; further: % of control where 0% means no effect); conditions: ME-180 (cervical carcinoma) HRE-bla reporter, beta-lactamase ratio, CoCl2, 17 h; activation: hits give high values
In short: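 Positive modulation of EC50 CoCl2-induced hypoxia response element signaling is measured in ME-180 cells with a beta-lactamase reporter. Compounds are titrated, incubation runs 17 hours, and %Activity derives from the blue/green ratio.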

Cc1cnc(CNc2nc(-c3ccc4c(c3)OCO4)nc3ccccc23)cn1
active: Potency [3] 2 µM | Potency [7] 0.794 µM
inactive: Potency [1] > 11.4 µM | activity change, negative = inhibition [2] -3.88% | Potency [4] > 46 µM | Potency [5] > 46 µM | Potency [6] | Potency [8] | Potency [9] | outcome [10] | Potency [11] | outcome [12]

O=C(Oc1ccccc1)N1CCC2(CCCN(c3ccc(-c4ccccc4)cc3)C2)CC1
inactive: Potency [1] > 11.4 µM | activity change, negative = inhibition [2] 27% | Potency [3] | activity, negative = inhibition [13] 6.94% | Potency [5] > 46 µM | Potency [6] | Potency [14] | Potency [8] | outcome [12]

O=S(=O)(c1ccccc1)N1CCC2(CCN(Cc3ccncc3)CC2)CC1
active: Potency [7] 3.98 µM
inactive: Potency [1] > 11.4 µM | activity change, negative = inhibition [2] -0.758% | Potency [3] | activity, negative = inhibition [13] 7.32% | Potency [5] > 46 µM | Potency [6] | Potency [14] | Potency [8] | outcome [12]

COc1ccccc1CCn1c(=O)c(-c2ccc(Cl)cc2)nc2cncnc21
active: Potency [3] 0.631 µM | Potency [15] 3.98 µM | Potency [7] 3.98 µM | Potency [16] 0.398 µM
inactive: Potency [1] > 11.4 µM | activity change, negative = inhibition [2] 10.2% | activity, negative = inhibition [13] 6.76% | Potency [4] > 9.22 µM | Potency [5] > 46 µM | Potency [6] | Potency [14] | Potency [8] | outcome [12]

O=C(c1cnccn1)N1CCC2(CC1)CN(Cc1cc(C(F)(F)F)cc(C(F)(F)F)c1)C2
inactive: Potency [1] > 11.4 µM | activity change, negative = inhibition [2] -17.8% | Potency [3] | activity, negative = inhibition [13] -1.36% | Potency [5] > 46 µM | Potency [6] | Potency [14] | outcome [12]
active: Potency [17] 0.398 µM

COC(=O)N1CCC2(CCCN(Cc3ccccc3)C2)CC1
inactive: Potency [1] > 11.4 µM | activity change, negative = inhibition [2] -5.44% | Potency [3] | activity, negative = inhibition [13] 2.77% | Potency [5] > 46 µM | Potency [6] | Potency [14] | activation [18] 3.12% | outcome [12]

COC(=O)N1CCC2(CC1)CCN(c1ccccn1)CC2
active: Potency [8] 20 µM
inactive: Potency [1] > 11.4 µM | activity change, negative = inhibition [2] -8.66% | Potency [3] | activity, negative = inhibition [13] -8.24% | Potency [5] > 46 µM | Potency [6] | Potency [14] | Potency [7] | outcome [12]

N#Cc1cccc(NC(=O)N2CCCC3(CCN(C(=O)c4cccc(F)c4)CC3)C2)c1
inactive: Potency [1] > 11.4 µM | activity change, negative = inhibition [2] -6.98% | activity, negative = inhibition [13] -4.33% | Potency [5] > 46 µM | Potency [6] | Potency [14] | Potency [8] | outcome [12]
active: Potency [3] 12.6 µM

Cc1nc2cnc(Oc3cccc(Cl)c3)nc2n(CCc2ccccc2)c1=O
inactive: Potency [1] > 11.4 µM | activity change, negative = inhibition [2] 2.12% | activity, negative = inhibition [13] 18.7% | Potency [4] > 9.22 µM | Potency [5] > 46 µM | Potency [6] | outcome [12]
active: Potency [3] 12.6 µM

O=C(c1ccncc1)N1CCC2(CCCN(Cc3ccccc3)C2)CC1
inactive: Potency [1] > 11.4 µM | activity change, negative = inhibition [2] -9.7% | Potency [3] | activity, negative = inhibition [13] -8.26% | Potency [6] | Potency [14] | Potency [8] | outcome [12]

O=C(c1csnn1)N1CCC[C@@]2(CCN(c3ccncc3)C2)C1
inactive: Potency [1] > 11.4 µM | activity change, negative = inhibition [2] 13.9% | Potency [3] | activity, negative = inhibition [13] 8.6% | Potency [5] > 46 µM | Potency [6] | Potency [14] | outcome [12]

O=S(=O)(c1ccccc1)N1CCC2(CC1)CN(Cc1ccccc1)C2
inactive: Potency [1] > 11.4 µM | activity change, negative = inhibition [2] 7.31% | Potency [3] | activity, negative = inhibition [13] 2.83% | Potency [5] > 46 µM | Potency [6] | Potency [14] | activation [18] 8.23% | outcome [12]
active: Potency [17] 0.158 µM

O=C(c1ccco1)N1CCC2(CCCN(Cc3ccccc3)C2)CC1
inactive: Potency [1] > 11.4 µM | activity change, negative = inhibition [2] -8.21% | Potency [3] | activity, negative = inhibition [13] 10.9% | Potency [5] > 46 µM | Potency [6] | Potency [14] | Potency [8] | activation [18] 3.78% | outcome [12]

CC(=O)N1CCC2(CC1)CCN(C(c1ccccc1)c1ccccc1)CC2
inactive: Potency [1] > 11.4 µM | activity change, negative = inhibition [2] -6.19% | Potency [3] | activity, negative = inhibition [13] -5.71% | Potency [5] > 46 µM | Potency [6] | Potency [7] | outcome [12]
active: Potency [8] 25.1 µM | Potency [17] 7.94 µM

Cn1cccc1C(=O)N1CCC2(CC1)CCN(c1ccccn1)CC2
inactive: Potency [1] > 11.4 µM | activity change, negative = inhibition [2] -0.389% | activity, negative = inhibition [13] -4.58% | Potency [5] > 46 µM | Potency [6] | Potency [14] | outcome [12]
active: Potency [3] 15.8 µM
